Dicer processing: blocks human Dicer maturation of pre-miR-21; 6% of 47,000 active; Q9UPY3; z-score at 25 µM; cat-ELCCA pre-miR-21 Dicer processing, chemiluminescence; active compounds read high; in the data active means z-score above about 3, passing the limit was not always enough;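 further: higher signal means more uncleaved substrate so more Dicer inhibition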
Large screens that a line does not name were inactive. The full list was thinned out, with hits kept by preference.

c1ccc(-c2c(-c3ccccc3)n(Cc3ccco3)c3ncnc(NCCCn4ccnc4)c23)cc1	Dicer processing 3.94
CC(C)(C)NC(=O)c1cc2nc3c(c(C(F)(F)F)n2n1)CCc1ccccc1-3	Dicer processing 3.58
CCOC(=O)c1ccc(N2C(=O)CSC2c2ccccc2)cc1 (stereo not given)	none
COc1ccc(OC)c(N2C(=O)c3cccc4cccc(c34)C2=O)c1	Dicer processing 5.7
O=C1OC(c2cccnc2Sc2ccc(Cl)cc2)=N/C1=C\c1ccc(C(F)(F)F)cc1	none
CN1C(=O)COc2ccc(-c3ccnc4cc(-c5ccc(Cl)cc5)nn34)cc21	none
COC(=O)Nc1cc(OC)cc(C(F)(F)F)c1	none
Cn1c(=O)c2c(nc(Cl)n2Cc2ccc(C(C)(C)C)cc2)n(C)c1=O	none
Cc1ccc(C)n1-c1sccc1C(=O)O	none
COC(=O)C1=NOC2C(=O)N(c3ccc(F)cc3)C(=O)C12 (stereo not given)	none
Cc1ccc(-c2nc(NC(=O)CSc3nnc(C)s3)ns2)cc1	none
COC(=O)C1=C(C)NC2=C(C(=O)CC(c3ccc(OC)cc3)C2)C1c1ccc(OC)c(OC)c1 (stereo not given)	none
CCc1ccnc(NS(=O)(=O)c2ccc(C)cc2)c1	none
ONC(=Nc1ccccc1)c1cccc(Cl)c1	none
CC(C)Nc1nc(NC(C)C)nc(Oc2ccc(=O)[nH]n2)n1	none
CC(=O)Oc1ccc(C2C(C(=O)OCC(C)C)=C(C)NC3=C2C(=O)CC(c2cccs2)C3)cc1 (stereo not given)	none
COC(=O)c1c(NC(=O)CSc2ncnc3sc(C)c(C)c23)sc2c1CCCC2	none
COc1ccccc1C1C(C(=O)OC(C)C)=C(C)NC2=C1C(=O)CC(c1ccccc1)C2 (stereo not given)	none
CCCCCCNC(=S)NNC(=O)COc1ccc(C)c2c1CCC2	none
Clc1ccc(Nc2cc(-c3ccccc3)nc3ncnn23)cc1	none
N#C/C(=C\Nc1ccccc1Cl)S(=O)(=O)c1ccccn1	none
Cc1ccc(S(=O)(=O)Nc2ccc(O)c3ncccc23)cc1	Dicer processing 15.4
NNC(=O)c1cn2cc(C(F)(F)F)cc(Cl)c2n1	Dicer processing 4.81
CC(C)(C)C(=O)C(C#N)=C1SCCS1	none
Cc1ccc([N+](=O)[O-])c(C)c1Nc1ccccc1C(=O)O	none
COc1cc2c(cc1OC)N1C(=O)c3ccccc3C1(O)OC2=O (stereo not given)	none
Fc1ccc(NC(=S)NCCNC(=S)Nc2ccc(F)cc2F)c(F)c1	none
Nc1cccc(C(=O)CC2(O)C(=O)Nc3ccc(Cl)cc32)c1 (stereo not given)	Dicer processing 11.8
Nc1nc(-c2cccs2)cs1	none
O=c1[nH]c2ccc(Cl)cc2n1-c1ccncc1	none
Cc1cc(C)c2c(N)c(C(=O)c3ccccc3Cl)sc2n1	none
CCCCn1cnc2c(sc3nc4c(cc32)COC(C)(C)C4)c1=O	none
COc1ccc(Oc2coc3cc(OC(=O)c4ccccc4OC)ccc3c2=O)cc1	none
COc1ccc(C(=O)CC2(O)C(=O)Nc3ccc(Cl)cc32)cc1 (stereo not given)	none
Cc1ccc(C2Nc3cc(C)c(C)cc3NC3=C2C(=O)CC(C)(C)C3)o1 (stereo not given)	none
N[C@@H](Cc1ccc(O)c(O)c1)C(=O)O	none
CCOC(=O)/C(C)=N/Nc1ccc(F)cc1	none
CC(C)(C)c1csc(N/N=C/c2ccc(Cl)cc2)n1	none
CCOC(=O)c1sc2sc(-c3ccn[nH]3)c(C)c2c1C	none
CCOC(=O)c1c(-c2ccccc2)c2oc3ccc(Cl)cc3c2[nH]c1=O	none
CC1CCN(Cc2c(O)ccc3ccccc23)CC1	none
CN(C)c1ccc(NC(=O)c2cc3sc4ccccc4c3s2)cc1	Dicer processing 6.5
CCOC(=O)c1c(N2C(=O)CCC2=O)sc(C)c1-c1ccccc1	none
Cn1c(=O)c2c(nc(N3CCCCCC3)n2C)n(C)c1=O	none
CCCC(=O)N1c2ccccc2-c2nnc(SC)nc2OC1c1cccnc1 (stereo not given)	none
O=C1/C(=C\c2ccccc2)SC(=S)N1c1cccc(Br)c1	Dicer processing 4
COC(=O)Oc1ccc2c(=O)c(-c3ccccc3)coc2c1	none
O=C1CSc2ccc(C(F)(F)F)cc2N1	none
CCC(NS(=O)(=O)c1ccc(F)cc1)C(=O)O (stereo not given)	none
Cn1c2c(c(=O)n(C)c1=O)C(c1ccc(OC(=O)c3ccccc3)cc1)C1=C(N2)c2ccccc2C1=O (stereo not given)	Dicer processing 7.1
CCOC(=O)c1nc(Nc2cc(OC)ccc2OC)c2ccccc2n1	none
Cc1ccc(NC(=S)NNC(=O)CCc2ccc(O)cc2)c(Cl)c1	none
Cc1c(C)c(C)c(CSC2=NCC(C)N2)c(C)c1C (stereo not given)	Dicer processing 4
Clc1ccccc1Cc1cn2cc(-c3ccccc3)nc2s1	Dicer processing 4.1
Cc1nnc(SCC(=O)Nc2nsc(-c3ccc(C(C)(C)C)cc3)n2)s1	none
COc1ccc(C2NC(c3ccc(OC)cc3)C(C)C(=O)C2C)cc1 (stereo not given)	none
COc1ccc(Cl)cc1NC(=O)c1cnn2c1NC(c1ccco1)CC2C(F)(F)F (stereo not given)	Dicer processing 3
CC(C)=NOC(=O)Nc1ccc(C(F)(F)F)cc1	none
O=C(Oc1ccc2c(c1)oc(=O)c1ccccc12)c1ccccc1Cl	none
COc1ccc(CN2CCN(S(C)(=O)=O)CC2)cc1OC	none
Cc1cc(C)nc(SCC(=O)c2ccc(O)c(O)c2)n1	Dicer processing 3.15
CCOC(=O)c1ccc2c(c1)C1C=CCC1C(c1ccc(Br)cc1)N2 (stereo not given)	Dicer processing 5.6
COC(=O)c1c(NC(=O)C2COc3ccccc3O2)sc2c1CCCC2 (stereo not given)	none
Cc1c(Br)sc2sc(-c3ccnc(SCC(=O)NC(C)C)n3)c(C)c12	none
CCOc1cccc(=O)c2c(C)n(CC(=O)c3ccccc3)c(C)c12	none
COC(=O)C1=C(C)NC2=C(C(=O)CC(C)(C)C2)C1c1ccccc1OC (stereo not given)	none
Clc1ccc(Cn2c(-c3cncs3)nc3ccccc32)cc1	none
CC(C)S(=O)(=O)c1csc(C(N)=O)c1Cl	none
CN1c2ccccc2N(C)C1c1ccccc1	none
CCOC(=O)c1nn(-c2ccc(OC)cc2)c(=O)c2c(NC(C)=O)scc12	none
C=CCN=C1NC(=O)C(CC(=O)Nc2ccc(Cl)cc2)S1 (stereo not given)	none
O=C(Nc1ncc(Cc2ccc(F)cc2)s1)c1ccc(Br)cc1	Dicer processing 4.1
COc1ccc(-c2csc(Nc3ccc(C)cn3)n2)cc1OC	none
COc1ccc(Br)cc1C1SCCN1S(=O)(=O)c1cccc(C)c1 (stereo not given)	none
CC(=O)Nc1cc2c(s1)CCCC2	none
COC(=O)c1sccc1N/N=C/c1ccc(F)cc1	none
CCCN1C(=O)C2(/C(=C(/O)c3ccc(C)c(F)c3)C(=O)C(=O)N2CCCOC)c2ccccc21 (stereo not given)	none
Cc1cc2n(n1)C(c1ccc(N3CCOCC3)cc1)Nc1ccccc1-2 (stereo not given)	none
Cn1c(=O)c2c(nc(Sc3nnc(N)s3)n2C)n(C)c1=O	Dicer processing 3.1
COc1ccc(C2Oc3c(OC)cccc3C3CC(c4ccccc4O)=NN32)cc1 (stereo not given)	none
COC(=O)c1sc(N2C(=O)c3oc4ccc(F)cc4c(=O)c3C2c2ccc(OC)cc2)nc1C (stereo not given)	none
CCn1nc(C)cc1-c1n[nH]c(=S)o1	none
O=C(CSc1nnc2ccccn12)Nc1ccc(-c2nc3ccccc3s2)cc1	Dicer processing 3.46
